Source: PubChem BioAssay AID1986 (Sanford-Burnham Center for Chemical Genomics, 2009)
Out of some 290,000 compounds screened, about 890 (0.31%) were called active. No stated cut-off is given here; in the data, active means inhibition mostly above about 52% (no sharp cut-off); inactive means mostly below about 76%. What follows is part of a selection rich in actives, with near analogues and random picks from the rest.

Experiment: inhibitors of HIV fusion peptide binding, primary screen, biochemical, uHTS, fluorescence dequenching (AID 1986)
Conditions: cell-free peptide binding, 30 min, stronger effect = higher value
[1] = measured here: repeat confirmation average inhibition, at 18.6 µM

SMILES	inhibition (at 20 µM)	inhibition [1] [%]
S=c1[nH]nc(-c2ccco2)n1/N=C/C=C/c1ccco1	65.9% (active)	–
CC(=O)N(CCC(c1ccco1)C(C)C)Cc1ccc(Cl)cc1 (stereo not given)	-0.3% (inactive)	–
CCC(=O)Oc1ccc2c(C)cc(=O)oc2c1C(=O)c1ccccc1	1.8% (inactive)	–
CCOC(=O)c1c(CC(C)C)csc1/N=C/C1=C(O)CCCC1=O	21.5% (inactive)	–
CCOC(=O)c1c(-c2ccc(OC)cc2)csc1/N=C/C1=C(O)CCCC1=O	71.6% (active)	–
Fc1ccc(CSc2ccc(-c3ccc4c(c3)OCO4)nn2)cc1	-3.7% (inactive)	–
COc1cc(/C=N/NC(=O)c2cccc(S(=O)(=O)N3CCOCC3)c2)cc(OC)c1O	-3.4% (inactive)	–
Cc1ccc(S(=O)(=O)N/N=C/c2cc([N+](=O)[O-])ccc2O)cc1[N+](=O)[O-]	17.1% (inactive)	–
O=c1c2c([nH]n1-c1ccccc1)CCSC2	3.5% (inactive)	–
O=C(COc1ccc(Cl)cc1Cl)Nc1ccc2nc3n(c(=O)c2c1)CCCC3	-2.9% (inactive)	–
O=C(NN=C1CCCC1)c1ccc(Cl)cc1	-0.5% (inactive)	–
CCC12CN3CCN(CC(C3)/C1=N\NC(=O)c1ccc(F)cc1)C2	0.1% (inactive)	–
CN1C(=O)/C(=C/c2cn(CC(=O)NCc3ccco3)c3ccccc23)NC1=S	0.4% (inactive)	–
CC(=O)Nc1ccc(S(=O)(=O)N2CCN(S(=O)(=O)N3CCCCC3)CC2)cc1	0.1% (inactive)	–
Cc1ccc(/C=C(/C#N)C(=O)NC(C)c2ccccc2)o1 (stereo not given)	3.2% (inactive)	–
O=C(COC(=O)c1ccc(S(=O)(=O)N2CCOCC2)cc1)NC1CCCC1	0.3% (inactive)	–
COc1ccc(CCn2c(=N)c(S(=O)(=O)c3ccc(Cl)cc3)cc3c(=O)n4ccccc4nc32)cc1	195% (inactive)	–
COc1ccc(Cc2noc(-c3ccc(OC)c(OC)c3)n2)cc1OC	0.9% (inactive)	–
O=C1OC(/C=C/c2ccc(Cl)cc2Cl)=NC/1=C\c1cccs1	54.2% (active)	–
O=C1c2ccccc2-c2onc3c(N4CCN(CCO)CC4)cc(N4CCN(C(=O)c5ccco5)CC4)c1c23	5.9% (inactive)	–
NC(=O)c1c(Nc2nc3c(F)cccc3s2)sc2c1CCCC2	59.5% (active)	–
COc1ccc(NC(=O)c2ccccc2NS(=O)(=O)c2ccc(C)cc2)c([N+](=O)[O-])c1	1.8% (inactive)	–
COC(=O)[C@H](CCSC)NC(=O)NCCC1=CCCCC1	0.8% (inactive)	–
O=C(/C=C/c1ccco1)Nc1cccc(C(=O)Nc2ccccc2C(=O)O)c1	58.9% (inactive)	49.8

SMILES	inhibition (at 20 µM)	inhibition [1] [%]
COc1ccc(/C=C2/SC(c3ccc(C)cc3)=NC2=O)cc1OC	0.3% (inactive)	–
COCCNC(=O)/C(C#N)=C/c1ccc(N2CCOCC2)o1	15.1% (inactive)	–
CC1=C(C#N)C(=O)N(C2CCS(=O)(=O)C2)C(=O)/C1=C\c1ccc(C)o1 (stereo not given)	101% (active)	–
Cc1[nH]c2ccccc2c1C(=O)C(=O)NCCc1c[nH]c2ccccc12	0.7% (inactive)	–
COc1cc(N2CCCC2)c(OC)cc1/C=C(/C#N)c1cccc(Br)c1	51.2% (active)	65.1
CCCCNC(=O)CC1N=C2c3ccccc3N=C(SCC(=O)Nc3ccccc3OC)N2C1=O (stereo not given)	1.1% (inactive)	–
CN(/C=C/C(=C\C=[N+](C)c1ccccc1)OCCCS(=O)(=O)[O-])c1ccccc1	24.5% (inactive)	–
Cc1ccc(C2C(C#N)=C(N)SC(N)=C2C#N)c(C)c1	-3.6% (inactive)	–
O=C(CCl)Nc1ccc(N=Nc2ccccc2)cc1	-2.8% (inactive)	–
O=C(NN1C(=O)/C(=C/C=C/c2ccco2)SC1=S)c1ccncc1	68.5% (active)	–
Cc1ccc(/C=C2\Oc3c(ccc(O)c3CN3CCN(C)CC3)C2=O)cc1	45.4% (inactive)	–
CCSc1nnc(-c2cccs2)o1	1.8% (inactive)	–
Cc1nnsc1-c1nc2ccccc2[nH]1	-1.6% (inactive)	–
CCOC(=O)C(C)N1C(=O)S/C(=C\c2ccc(-c3ccccc3C(=O)O)o2)C1=O (stereo not given)	22.7% (inactive)	–
C=CCN1C(=O)/C(=C/c2ccccc2)S/C1=N/c1nccs1	1.5% (inactive)	–
COc1cccc(/C=N\NC(C)=O)c1OC/C=C/c1ccccc1	0.3% (inactive)	–
COC(=O)N=Nc1c(O)[nH]c2ccc(Br)cc12	-0.3% (inactive)	–
COc1ccc(N2CC(C(=O)NCCc3c[nH]c4ccccc34)CC2=O)cc1 (stereo not given)	0.2% (inactive)	–
COc1cc(/C=C2/C(=O)NN(c3cccc(Cl)c3)C2=O)cc(Br)c1O	102% (active)	95.1
COCCn1c(SCC(=O)N2CCCc3ccccc32)nnc1-c1ccoc1C	-1.1% (inactive)	–
COc1cc2c(cc1NC(=O)CSc1ccc(C)cc1)oc1ccccc12	0.2% (inactive)	–
Cc1cc(O)c(CN(C)C)c2c1C(=O)/C(=C/c1ccco1)O2	29.7% (inactive)	–
Cc1ccc(C(=O)NC(C(=O)Nc2cccc(S(N)(=O)=O)c2)C(C)C)cc1 (stereo not given)	-1.6% (inactive)	–
Cc1ccc(S(=O)(=O)NC(=O)c2ccc(-c3ccc(-c4ccccc4)cc3)o2)c(C)c1	52.6% (active)	–

SMILES	inhibition (at 20 µM)	inhibition [1] [%]
COc1cc(CNCCc2ccc(S(N)(=O)=O)cc2)ccc1OCC(=O)NC(C)(C)C	-0.7% (inactive)	–
CN1CCN(C(=O)CCN2C(=O)c3ccccc3C2=O)CC1	-0.4% (inactive)	–
O=C1/C(=C/C=C/c2ccco2)SC(=S)N1c1ccc(O)cc1	55.7% (active)	–
CN(C)/C=C/C(=O)c1ccc(S(=O)(=O)c2ccccc2)cc1	2.7% (inactive)	–
COc1cc2c(cc1O)CC[n+]1cc3c(OC)c(OC)ccc3cc1-2	0.6% (inactive)	–
COc1ccc(OC)c(NC(=O)Cc2nn(C)c(=O)c3ccccc23)c1	2.9% (inactive)	–
Cc1coc2cc3oc(=O)c(CCC(=O)N4CCC(C(=O)O)(c5ccccc5)CC4)c(C)c3cc12	3.7% (inactive)	–
N#C/C(=C/c1ccccc1OCc1ccc(F)cc1)c1ccc(C(=O)O)cc1	31% (inactive)	–
Cc1cccc(C)c1OCc1cc(C(=O)NCc2ccc(Cl)s2)no1	0.7% (inactive)	–
O=C(O)c1cc(-c2ccc(/C=c3\sc4nc5ccc(Br)cc5n4c3=O)o2)ccc1Cl	68.1% (active)	–
CCOC(=O)c1c(NC(=O)N/N=C/c2ccc(O)c(OC)c2)sc(C(C)=O)c1C	-2.2% (inactive)	–
O=C(COC(=O)CCc1ccc(S(=O)(=O)N2CCOCC2)cc1)NC(=O)NC1CCCCC1	0.6% (inactive)	–
CC(C)C(=O)Nc1ccc([N+](=O)[O-])cc1Br	1.2% (inactive)	–
NC(=O)c1c(NC(=O)C2COc3ccccc3O2)sc2c1CCN(Cc1ccccc1)C2 (stereo not given)	103% (active)	54
CCOc1cc(/C=C2\C(=N)N3N=C(N4CCCCC4)SC3=NC2=O)ccc1OC(=O)c1ccco1	20.5% (inactive)	–
C=C1CCN([C@@H](C)C(=O)OCc2cccc(C)c2)S(=O)(=O)c2ccccc21	1.3% (inactive)	–
O=C(Nc1ccc(O)cc1C(=O)O)c1ccc2c(c1)C(=O)N(Cc1ccco1)C2=O	24.6% (inactive)	–
Cc1cc(NC(=O)OC2CCCCC2)ccc1[N+](=O)[O-]	-1.3% (inactive)	–
Cc1ccc(-n2cccc2/C=C2\C(=N)N3N=C(C(C)C)SC3=NC2=O)cc1	49.5% (inactive)	–
COC(=O)c1ccc2c(c1)C(C)(C)C(/C=C/c1ccccc1O)=[N+]2C	143% (inactive)	–
Cn1nc(C(F)(F)F)cc1-c1ccc(S(N)(=O)=O)s1	2.8% (inactive)	–
COc1ccc(CCN2CCCn3c2nc2c3c(=O)n(CC(C)C)c(=O)n2C)cc1OC	0.5% (inactive)	–
Cc1cccc(NS(=O)(=O)c2ccc3c(c2)oc(=O)n3C)c1C	2.3% (inactive)	–
O=c1/c(=C/c2ccc(O)c([N+](=O)[O-])c2)sc2nc3ccccc3n12	50.3% (active)	–

SMILES	inhibition (at 20 µM)	inhibition [1] [%]
CC(C(=O)N(C)C1CCS(=O)(=O)C1)N1C(=O)/C(=C/c2ccco2)SC1=S (stereo not given)	24.8% (inactive)	–
CCOc1cc(/C=C2\C(=O)ON=C2c2ccccc2)ccc1OC	0.3% (inactive)	–
Oc1cccc2ccc(/C=C/c3ccccc3Br)nc12	0.6% (inactive)	–
CN1Cc2sc(NC(=S)NC(=O)c3ccccc3)c(C#N)c2CC1(C)C	70.3% (active)	–
O=C(Nc1cccc(NC(=O)c2ccc([N+](=O)[O-])o2)c1)c1ccco1	0.6% (inactive)	–
CCCN1C(=O)/C(=C/c2c(NCCCOCC)nc3c(C)cccn3c2=O)SC1=S	8.4% (inactive)	–
CCOc1ccc(-c2nn(-c3ccccc3)cc2/C=C2\SC(=S)N(C3CCS(=O)(=O)C3)C2=O)cc1 (stereo not given)	78.9% (active)	85
O=C(Nc1cc(S(=O)(=O)N2CCCCC2)ccc1O)c1ccccc1NS(=O)(=O)c1ccc(F)cc1	49.5% (inactive)	–
Cc1c(C)n(Cc2ccc(F)cc2)c2ccc(C(=O)NCCN3CCOCC3)cc12	-1.7% (inactive)	–
NC(=O)c1ccccc1NCC(=O)c1ccc(Cl)cc1	1.4% (inactive)	–
N#C/C(=C\c1ccc(N2CCOCC2)o1)c1nc2ccccc2[nH]1	48.3% (inactive)	–
O=C(Nc1ccccc1C(=O)O)/C(=C/c1ccc([N+](=O)[O-])cc1)NC(=O)c1ccc(Br)o1	20.5% (inactive)	–
N#C/C(=C/c1ccc(-c2ccccc2)o1)c1nc(-c2cccs2)cs1	62.6% (active)	–
CCOC(=O)C1Nc2ccc(Br)cc2C2C=CCC12 (stereo not given)	34.6% (inactive)	–
COc1ccc(/C=C(\C#N)C(=O)c2c(C)[nH]c3ccccc23)cc1OC	-1.1% (inactive)	–
O=C(O)CC(c1cccc(C(F)(F)F)c1)N1CCS(=O)(=O)CC1 (stereo not given)	0.6% (inactive)	–
CCOc1ccc(C2C(C(=O)c3ccc(C)o3)=C(O)C(=O)N2Cc2cccnc2)cc1 (stereo not given)	-3.1% (inactive)	–
Cn1cc(/C=N/NC(=O)c2cc3cc(Br)ccc3o2)c2ccccc21	4.4% (inactive)	–
CC(=O)Nc1ccc(C(=O)OCC(=O)c2ccc(C)c([N+](=O)[O-])c2)cc1	0.2% (inactive)	–
CC(C)c1onc(C(=O)NCCc2ccccc2)c1[N+](=O)[O-]	-0.8% (inactive)	–
CC(C)(C)c1ccc(C(=O)Nc2cccc3ncccc23)cc1	62% (active)	65.1
COc1ccccc1OCCNC(=O)C1CCCCC1	-0.2% (inactive)	–
